The panel holds about 83,000 compounds, 20% with a hit somewhere; the sample as a whole holds those more often.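 96-well plates, one dose, 48 hours. Percent growth reported; active if below 10.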 A number with no mark means an inactive call. Activity calls are given as the source filed them.

Holding throughout (assay): NCI-60 one-dose screen, 48 h (100 = growth as untreated, 0 = no growth, -100 = all killed)
What all share (conditions): 10 µM

Assay [1] relates to K-562 leukemia.
The subject of assay [2] is MALME-3M melanoma.
Assay [3] relates to MDA-MB-231 breast.
For assay [4], the system named is RXF 393 renal.
For assay [5], the system named is SF-268 CNS.
Assay [6] concerns SF-295 CNS.
Assay [7] has as its system SF-539 CNS.
Assay [8] concerns UACC-257 melanoma.
For assay [9], the system named is M14 melanoma.
In assay [10] the test system is HCT-15 colon.

On to `COc1ccc(Cl)cc1C(=O)Nc1nc2ccc(Cl)cc2s1`, for which the growth in assay [1] is 86.8%; in assay [2], 83.3%; in assay [3], 70.9%; in assay [4], 95%; in [5], 83.2%; in [6] it was 170%. Besides, the growth in assay [7] was 86.4%; in assay [8] it was 102%; in [9] it was 95.1%; in [10], 86.5%.

For `O=C(Nc1nc2ccccc2s1)Nc1ccc([N+](=O)[O-])cc1Cl`, the growth is 58.8% in assay [1]; 96.4% in assay [2]; 40.1% in assay [3]; -17.7% (active) in assay [4]; 3.97% (active) in assay [5]; 67.8% in [6]. The growth in assay [7] was -48.5% (active); in assay [8], -10.6% (active); in assay [9] it was 79.7%; in assay [10] it was 87.2%.

For `Cc1ccc(S(=O)(=O)Oc2ccc3c4c(c(=O)oc3c2)CCCCC4)cc1`, the growth in assay [1] was 36.7%; in assay [2] it was 71.9%; in assay [3] it was 74.5%; in assay [4], 68.6%; in assay [5] it was 77.2%; in assay [6] it was 48.7%. For the same compound, the growth is 39.8% in assay [7], 32% in assay [8], 71% in assay [9] and 41.3% in [10].

For the compound `Nc1c(C(=O)Nc2cccc3ccccc23)sc2nc3c(cc12)C(=O)CCC3`, the growth in [1] was 10.3%; in assay [2], 59.9%; in assay [3], 8.28% (active); in [4], -5.71% (active); in assay [5] it was 36.1%; in assay [6], -1.44% (active). The growth in assay [7] was -13.1% (active); in [8], 45%; in assay [9], 12.6%; in assay [10], 18.9%.

As for `O=C(O)c1ccc(P(=O)(O)O)c([N+](=O)[O-])c1`, the growth in [1] was 107%; in [2], 97.7%; in assay [3], 108%; in assay [4], 105%; in assay [5] it was 110%; in assay [6] it was 99.2%. For the same compound, the growth is 104% in assay [7], 92.2% in assay [8], 114% in assay [9] and 102% in [10].

For the compound `CCN1Cc2c(/C=C/c3ccccc3)nc3ccc(OC)cc3c2N(c2cccc(Cl)c2)C1`, the growth in assay [1] was 51.1%; in assay [2], 95.9%; in assay [3], 74%; in assay [4] it was 107%; in assay [5], 102%; in [6], 92.8%. The growth in [7] was 75.1%; in assay [8], 41.5%; in assay [9], 78.4%; in assay [10] it was 57.8%.

On to `Cc1cc(Cc2cc(C)c(O)c(C)c2)cc(C)c1O`, for which the growth in [1] is 13.2%; in [2] it was 46.5%; in assay [3], 59.6%; in assay [4], 58.1%; in assay [5], 64.1%; in assay [6], 42.6%. Besides, the growth in [7] was 37.2%; in [8], 51.5%; in assay [9], 29.9%; in assay [10], 38.2%.

Regarding `CCOC(=O)C(CSC(c1ccccc1)(c1ccccc1)c1ccccc1)NC(=O)C(CSC(c1ccccc1)(c1ccccc1)c1ccccc1)NC(c1ccccc1)(c1ccccc1)c1ccccc1` (stereo not given), the growth in assay [1] is 112%; in assay [2] it was 108%; in [3], 108%; in [4], 97.4%; in assay [5], 110%; in assay [6], 86.7%. Further, the growth in [7] was 112%; in assay [8] it was 88.8%; in [9] it was 111%; in assay [10], 100%.

Take `CCCCOc1ccc(NC(=O)Nc2nnc(C)s2)cc1`: the growth in assay [1] is 83.8%; in assay [2] it was 118%; in assay [3] it was 90.7%; in assay [4] it was 110%; in assay [5], 109%; in assay [6], 87.4%. In addition, the growth is 95.3% in [7], 22.5% in assay [8], 91.4% in assay [9] and 99.5% in assay [10].

For the compound `Cc1cccc(NC2=C(C#N)C(=O)NC3(CCCC3)S2)c1`, the growth in [1] was 95.3%; in assay [2], 104%; in assay [3], 110%; in assay [4], 102%; in assay [5], 103%; in assay [6], 108%. Further, the growth in [7] is 91.5%; in assay [8], -4.62% (active); in [9] it was 105%; in [10], 95.8%.

Source of the values: PubChem BioAssay (NCI).
